Source: PubChem
Most compounds without a hit are left out; they make up all but 0.91% or so of the library.
BLM inh: qHTS Assay for Inhibitors of Bloom's syndrome helicase (BLM); RecQ-like DNA helicase BLM (Homo sapiens), P54132; recombinant BLM DNA unwinding, fluorescence dequenching; Potency, µM (highest dose often 56.1 µM), without a hit: at the top dose activity change, negative = inhibition, most hits filed as inhibitors; 350,000 compounds, 0.2% hits; AID 2528, 2010;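 note: plate controls were vehicle for no effect and no enzyme for full effect; nearly all actives have a fitted effect of over 35% in size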
APEX1 inh: qHTS Assay for Inhibitors of the Human Apurinic/apyrimidinic Endonuclease 1 (APE1) | recombinant APE1, TAMRA/BHQ-2 abasic DNA cleavage fluorescence | Potency, µM (series often up to 65.8 µM), inactives show at the highest dose activity change, negative = inhibition, hits mostly inhibitors | 350,000 compounds, 0.35% hits | AID 2517, 2012;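 note: plate controls were vehicle for no effect and reference inhibitor for full effect; nearly all actives have a fitted effect of over 55% in size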
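Enzyme (0.75 nM final) and test compound are incubated 15 min at room temperature before adding 50 nM quenched THF abasic-site duplex. Cleavage dequenches TAMRA, followed at 525/598 nm over three reads one minute apart.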
TR SRC2 fluor cs: Total Fluorescence Counterscreen for Inhibitors of the Interaction of Thyroid Hormone Receptor and Steroid Receptor Coregulator 2; TRb/SRC2 Texas Red total fluorescence interference; Potency, µM (doses to about 106 µM), inactives show top-dose fluorescence change, negative = quenching; 280,000 compounds, 0.29% hits; AID 1479, 2009; active = well fitted curve in either direction with a large enough effect; inconclusive = small, poorly fitted or top-dose-only effect
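Human TRb ligand-binding domain at 0.6 uM with 20 nM Texas Red SRC2 peptide in Tris buffer containing 1 uM T3 and 5% DMSO, incubated with compound 5 h at ambient temperature. Total fluorescence (555/632 nm) calculated as parallel + 2 × perpendicular.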
RECQ1 inh-1: qHTS Assay for Inhibitors of RecQ-Like Dna Helicase 1 (RECQ1). ATP-dependent DNA helicase Q1 (Homo sapiens), P46063. RECQ1 DNA unwinding, red fluorescence kinetic read. Potency, µM (series often up to 57.3 µM), inactives show top-dose activity, negative = inhibition, hits mostly inhibitors. 240,000 compounds, 0.54% hits;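 note: plate controls were vehicle for no effect and no enzyme for full effect; nearly all actives have a fitted effect of over 30% in size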
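RECQ1T1 50 nM; forked duplex (20 bp + 30-nt ss tails) 200 nM, ATP 2 mM final; pH 8.0, 2 mM MgCl2, 2.5 ug/ml poly(dI-dC); 15 min compound preincubation; discontinuous kinetic read over 2 h at RT.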
WRN inhibitor: qHTS for Inhibitors of WRN Helicase. Bifunctional 3'-5' exonuclease/ATP-dependent helicase WRN (Homo sapiens), Q14191. WRN helicase unwinding, fluorescent forked duplex, kinetic. Potency, µM (titrated, usually from 114 µM), for the others: at the highest dose activity change, negative = inhibition, most hits filed as inhibitors. 360,000 compounds, 0.46% hits. AID 651768, 2012; note: nearly all actives have a fitted effect of over 55% in size
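WRN at 20 nM final was preincubated with compound for 15 min at room temperature; reaction started with 100 nM forked duplex oligonucleotide carrying fluorophore and quencher plus 2 mM ATP (final). Unwinding followed kinetically by red fluorescence (ex 525/em 598 nm).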
TRb-SRC2 inh: qHTS for Inhibitors of the Interaction of Thyroid Hormone Receptor and Steroid Receptor Coregulator 2 | Thyroid hormone receptor beta (Homo sapiens), P10828 | TRbeta-SRC2 peptide binding, fluorescence polarization; receptor liganded with 1 µM T3 | Potency, µM (top dose mostly 106 µM), for the others: at the highest dose activity change, negative = inhibition, hits mostly inhibitors | 280,000 compounds, 0.065% hits | AID 1469, 2008;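 note: plate controls were bound peptide for no effect and peptide without receptor for full effect; nearly all actives have a fitted effect of over 50% in size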
Target sequence (P10828 whole entry, looked up): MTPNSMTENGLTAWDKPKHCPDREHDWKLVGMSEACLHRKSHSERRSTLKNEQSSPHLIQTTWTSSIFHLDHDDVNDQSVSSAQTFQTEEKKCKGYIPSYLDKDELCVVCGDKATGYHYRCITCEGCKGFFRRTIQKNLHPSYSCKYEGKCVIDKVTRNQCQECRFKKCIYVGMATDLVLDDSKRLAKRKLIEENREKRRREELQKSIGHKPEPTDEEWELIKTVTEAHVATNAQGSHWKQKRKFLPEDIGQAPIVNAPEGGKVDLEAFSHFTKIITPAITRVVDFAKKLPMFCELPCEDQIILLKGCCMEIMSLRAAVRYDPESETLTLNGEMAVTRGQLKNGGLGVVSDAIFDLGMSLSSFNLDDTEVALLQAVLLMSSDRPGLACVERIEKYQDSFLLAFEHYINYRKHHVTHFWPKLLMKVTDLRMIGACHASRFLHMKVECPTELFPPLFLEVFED
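TRb LBD 0.6 uM + Texas Red SRC2 peptide 20 nM, 1 uM T3, Tris buffer w/ 5% DMSO; compound pinned, 5 h RT; FP read ex 555/em 632; normalized to unbound and bound controls.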
RECQ1 conf: Confirmation qHTS Assay for Inhibitors of RecQ-Like Dna Helicase 1 (RECQ1). shares compounds with RECQ1 inh-1. 610 compounds, 28% hits. RECQ1 helicase DNA unwinding, fluorescence. Potency, µM (titrated, usually from 229 µM), for the others: at the highest dose activity change, negative = inhibition, usual class: inhibitors; note: nearly all actives have a fitted effect of over 45% in size
RECQ1 ADP FP: Counterscreen for RECQ1 Inhibitors: ADP Fluorescence Polarization Displacement Assay. shares compounds with RECQ1 inh-1. ADP fluorescence polarization displacement counterscreen. Potency, µM (highest dose often 228 µM), for the others: at the top dose activity change, negative = inhibition, hits mostly inhibitors. 530 compounds, 27% hits. AID 2711, 2010; note: nearly all actives have a fitted effect of over 45% in size
RECQ1 inh-2: Confirmation qHTS Assay for Inhibitors of RecQ-Like Dna Helicase 1 (RECQ1) - Round 2 Cherry Picks | shares compounds with RECQ1 inh-1 | AID 504841, 2011 | 1,100 compounds, 15% hits | recombinant RECQ1 DNA unwinding, red fluorescence | Potency, µM (doses to about 119 µM), for inactives: at the top dose activity, negative = inhibition, usual class: inhibitors; note: nearly all actives have a fitted effect of over 50% in size
Starred values were filed as active, the others as inactive; [ ] = another dose, or the depositor's remark. Unless noted, calls come from the whole dose curve; as a rule, active = well fitted curve in the direction sought with a large enough effect; inconclusive = small, poorly fitted or top-dose-only effect, or another doubt; inactive = no such curve, though single readings can be large; an effect the other way counts as inactive or inconclusive. Unless noted, % is set by controls: 0 for no effect and ±100 for the full control effect; potency is the fitted concentration of half-maximal effect.

`Cc1cc(C)cc(OCC(=O)Nc2nonc2NC(=O)COc2cc(C)cc(C)c2)c1` gave BLM inh -4%, APEX1 inh 4%, TR SRC2 fluor cs 1%, RECQ1 inh-1 inconclusive, WRN inhibitor -21%, TRb-SRC2 inh -2% and RECQ1 inh-2 -1%.
Cc1c2c(=O)n(-c3nc4ccccc4s3)nc-2cc(O)n1Cc1ccccc1 was read as BLM inh 16µM*, APEX1 inh inconclusive, TR SRC2 fluor cs inconclusive, RECQ1 inh-1 22µM*, WRN inhibitor -9%[11.6 µM], TRb-SRC2 inh inconclusive, RECQ1 conf 45µM*, RECQ1 ADP FP 48%[91.9 µM] and RECQ1 inh-2 -6%.
`CC(C)Cc1c(C(=O)O)c(C(F)F)nc(C(F)(F)F)c1C1=NCCS1` gave TR SRC2 fluor cs -2%[201 µM] and TRb-SRC2 inh 0%[201 µM].
Cn1cnc2c(=O)oc3ccc(S(=O)(=O)N4CCN(c5ccccc5F)CC4)cc3c21 was read as BLM inh -10%, TR SRC2 fluor cs -1% and TRb-SRC2 inh -1%.
`O=c1cc(-c2ccccc2)nc2nc(-c3ccco3)[nH]n12` gave BLM inh -15%, APEX1 inh -6%, TR SRC2 fluor cs -4%, RECQ1 inh-1 25µM*, WRN inhibitor -30%, TRb-SRC2 inh -23% and RECQ1 inh-2 -4%.
`O=C(O)CCCN1C(=O)C2C3CCC(C3)C2C1=O` (stereo unspecified) gave WRN inhibitor 5%.
Screening COc1ccc(-n2c(C)cc(/C=C3\C(=O)NN(c4ccccc4)C3=O)c2C)cc1 returned BLM inh -9%, APEX1 inh 1%, TR SRC2 fluor cs -1%, RECQ1 inh-1 -1%, WRN inhibitor -2% and TRb-SRC2 inh -3%.
Screening O=C1CN(C(=O)COC(=O)c2ccc(C(F)(F)F)cc2)c2ccccc2N1 returned APEX1 inh 5% and WRN inhibitor 3%.
`O=C1OC2(c3ccc(O)cc3Oc3cc(O)ccc32)c2ccccc21` gave BLM inh 35µM*, APEX1 inh 28µM*, TR SRC2 fluor cs -13%, RECQ1 inh-1 32µM*, TRb-SRC2 inh -19% and RECQ1 inh-2 79µM*.
COc1ccc(OC)c(OC)c1 was read as TR SRC2 fluor cs -2%[201 µM] and TRb-SRC2 inh 6%[201 µM].
For Cc1c(CCOC(=O)c2ccc(N3CCOCC3)c([N+](=O)[O-])c2)sc[n+]1CC#N the results were BLM inh -1%, APEX1 inh 12%, TR SRC2 fluor cs -1%, RECQ1 inh-1 inconclusive, WRN inhibitor -9%, TRb-SRC2 inh 1% and RECQ1 inh-2 inconclusive.
Screening COc1cc2c(cc1OC)CN(C(=O)Cc1c(F)cccc1Cl)CC2 returned BLM inh 1%, APEX1 inh 28% and WRN inhibitor -2%.
Screening CC(O)c1c(-c2ccccc2)nn(C)c1Cl (stereo unspecified) returned BLM inh -1%, APEX1 inh 22%, TR SRC2 fluor cs -1%, RECQ1 inh-1 40µM*, WRN inhibitor 4%, TRb-SRC2 inh 1% and RECQ1 inh-2 -9%.
For COC(=O)[C@H](C)N(Cc1ccc(Cl)c(Cl)c1)S(=O)(=O)CCNC1CCCC1 the results were APEX1 inh -21% and WRN inhibitor -12%.
CCOC(=O)c1c(-c2ccc(C)o2)csc1NC(=O)CSc1nncs1 was read as BLM inh 2%, APEX1 inh inconclusive, TR SRC2 fluor cs 20%, RECQ1 inh-1 1.8µM*, WRN inhibitor -16%, TRb-SRC2 inh -15%, RECQ1 conf 15%[114 µM] and RECQ1 ADP FP 187%[91.9 µM].
O=S(=O)(Nc1nc2ccccc2nc1Nc1ccc(N2CCOCC2)cc1)c1cc(Cl)ccc1Cl was read as BLM inh -9%, APEX1 inh -4%, TR SRC2 fluor cs -2%, RECQ1 inh-1 inconclusive, WRN inhibitor 5%, TRb-SRC2 inh 3% and RECQ1 inh-2 -12%.
CC1(OC(=O)c2cnc3ccccc3n2)C(=O)C=C2C=C(C3CC3)OC=C2C1=O (stereo unspecified) was read as BLM inh -1%, APEX1 inh -4%, TR SRC2 fluor cs 10%, RECQ1 inh-1 13µM*, TRb-SRC2 inh -5% and RECQ1 inh-2 -27%.
Screening CCN(C/C=C/C#CC(C)(C)C)Cc1cccc(OCc2cc(-c3ccsc3)cs2)c1 returned BLM inh -7%, APEX1 inh -4%, TR SRC2 fluor cs 14%, RECQ1 inh-1 -24% and TRb-SRC2 inh 0%.
NS(=O)(=O)c1ccc(NC(=O)N2c3ccccc3Sc3ccccc32)cc1 was read as BLM inh 2%, APEX1 inh inconclusive, TR SRC2 fluor cs -4%, RECQ1 inh-1 inactive, WRN inhibitor -13% and TRb-SRC2 inh -16%.
`CC(=O)N1c2ccccc2CC1C(=O)N1CCN(c2cccc(Cl)c2)CC1` (stereo unspecified) gave BLM inh -5%, TR SRC2 fluor cs 1% and TRb-SRC2 inh 6%.
